Where “and” joins values, the source holds several entries; their conditions need not be identical. Equal entries are not always repeated. Inconclusive results are not listed. Calls of active or inactive are those of the source. Unless noted, calls come from the whole dose curve; as a rule, active = well fitted curve in the direction sought with a large enough effect; inconclusive = small, poorly fitted or top-dose-only effect, or another doubt; inactive = no such curve, though single readings can be large; an effect the other way counts as inactive or inconclusive.
What was measured:
[1] = Validation screen for small molecules that induce genotoxicity in human embryonic kidney (HEK293T) cells expressing luciferase-tagged ELG1 (AID 493106); note: 0% is about no effect
How it was run: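 In this validation screen, increased ELG1-luciferase signal flags compounds causing genetic stress. HEK293T reporter cells are treated 16 hr (37 °C, 5% CO2), developed with ONE-Glo for 30 min at room temperature, and imaged on a CCD-based reader.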

[2] = biological target: ATPase family AAA domain-containing protein 5 (Homo sapiens) (UniProt Q96QE3); test: Validation screen for small molecules that inhibit ELG1-dependent DNA repair in human embryonic kidney (HEK293T) cells expressing luciferase-tagged ELG1 (AID 493107);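 note: cells co-treated with the DNA-damaging agent 5-fluorouridine alongside compound; series mostly up to about 46 µM; % is set by controls: 0 for no effect and ±100 for the full control effect; inhibitors lower the ELG1-luciferase luminescence signal; nearly all actives have a fitted effect of over 70% in size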
ATPase family AAA domain-containing protein 5 (Homo sapiens), sequence (Q96QE3 whole entry, looked up, the tested form may be a part): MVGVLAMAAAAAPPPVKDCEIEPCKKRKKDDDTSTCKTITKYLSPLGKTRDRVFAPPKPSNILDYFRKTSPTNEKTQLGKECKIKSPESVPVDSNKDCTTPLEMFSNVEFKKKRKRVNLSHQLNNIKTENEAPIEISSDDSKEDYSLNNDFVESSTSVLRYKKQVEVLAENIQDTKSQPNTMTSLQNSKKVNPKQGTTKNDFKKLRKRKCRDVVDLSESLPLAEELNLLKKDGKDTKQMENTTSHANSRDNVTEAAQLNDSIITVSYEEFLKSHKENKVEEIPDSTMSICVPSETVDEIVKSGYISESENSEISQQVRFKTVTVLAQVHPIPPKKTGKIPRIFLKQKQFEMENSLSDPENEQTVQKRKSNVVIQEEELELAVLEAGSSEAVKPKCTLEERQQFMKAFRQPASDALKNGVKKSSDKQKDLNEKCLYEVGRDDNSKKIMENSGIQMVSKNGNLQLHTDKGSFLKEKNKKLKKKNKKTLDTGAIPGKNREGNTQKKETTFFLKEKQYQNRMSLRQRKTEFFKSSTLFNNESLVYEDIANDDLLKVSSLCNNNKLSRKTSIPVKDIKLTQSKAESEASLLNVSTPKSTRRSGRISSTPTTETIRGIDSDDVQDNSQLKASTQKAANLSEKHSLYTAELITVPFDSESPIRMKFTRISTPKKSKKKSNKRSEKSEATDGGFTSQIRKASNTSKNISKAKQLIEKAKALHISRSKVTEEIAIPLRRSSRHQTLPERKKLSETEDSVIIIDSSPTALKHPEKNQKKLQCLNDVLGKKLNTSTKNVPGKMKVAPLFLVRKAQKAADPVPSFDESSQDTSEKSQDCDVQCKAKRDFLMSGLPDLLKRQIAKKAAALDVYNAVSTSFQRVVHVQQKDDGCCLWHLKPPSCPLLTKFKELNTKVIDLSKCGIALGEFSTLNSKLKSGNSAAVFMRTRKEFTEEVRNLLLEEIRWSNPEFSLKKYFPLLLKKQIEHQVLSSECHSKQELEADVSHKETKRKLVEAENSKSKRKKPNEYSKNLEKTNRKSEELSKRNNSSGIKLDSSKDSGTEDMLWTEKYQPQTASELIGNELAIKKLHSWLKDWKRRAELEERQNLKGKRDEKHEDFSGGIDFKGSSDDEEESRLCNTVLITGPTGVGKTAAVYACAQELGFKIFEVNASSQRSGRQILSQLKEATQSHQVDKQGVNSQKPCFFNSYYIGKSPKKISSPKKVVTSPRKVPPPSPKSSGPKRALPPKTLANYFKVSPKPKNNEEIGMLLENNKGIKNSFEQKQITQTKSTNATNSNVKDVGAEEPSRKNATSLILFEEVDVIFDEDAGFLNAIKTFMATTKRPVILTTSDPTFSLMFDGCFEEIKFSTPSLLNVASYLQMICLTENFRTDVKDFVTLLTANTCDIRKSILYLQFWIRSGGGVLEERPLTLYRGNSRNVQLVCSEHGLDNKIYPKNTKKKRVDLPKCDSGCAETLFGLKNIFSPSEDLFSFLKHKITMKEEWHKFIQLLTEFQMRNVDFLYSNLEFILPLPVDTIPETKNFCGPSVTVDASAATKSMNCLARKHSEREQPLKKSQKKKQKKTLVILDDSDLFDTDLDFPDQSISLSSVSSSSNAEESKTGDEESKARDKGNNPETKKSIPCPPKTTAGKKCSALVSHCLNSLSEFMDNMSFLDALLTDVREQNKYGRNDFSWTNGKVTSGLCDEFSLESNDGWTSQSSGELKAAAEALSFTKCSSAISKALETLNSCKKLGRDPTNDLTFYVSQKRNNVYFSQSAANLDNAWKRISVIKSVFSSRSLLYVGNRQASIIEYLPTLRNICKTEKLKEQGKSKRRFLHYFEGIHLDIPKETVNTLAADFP
How it was run: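 Compounds reducing 5-fluorouridine-driven ELG1-luciferase signal in HEK293T cells were scored; exposure lasted 16 hr at 37 °C with luminescence detected via ONE-Glo.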

[3] = biological target: Thyrotropin-releasing hormone receptor (Homo sapiens) (UniProt P34981); test: qHTS for Small Molecule Agonists and Allosteric Enhancers of Human TRH Receptor: Validation Screen for Agonists (AID 493127;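 active = calcium activation more than 3 SD above the typical response in the agonist read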;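 note: intracellular calcium rise by fluo-8 fluorescence before TRH EC20 addition; 0% is about no effect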); settings: TRH receptor agonist cell assay; at 2 µM; stronger effect = higher value
How it was run: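 Kinetic fluorescence assay of agonist-induced calcium release: overnight-plated TRHR cells, room-temperature fluo-8 loading, baseline then compound addition with per-second reads.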

[4] = Nrf2 qHTS screen for inhibitors: Validation (AID 493153; active = well fitted inhibition curve with a large enough effect in the main read-out, with a control signal flat, not every such curve was filed as active); settings: Potency: luciferase luminescence; viability change: measured here: cytotoxicity max response
How it was run: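 In this counterscreened reporter format, each well gives two signals: CellTiter-Fluor fluorescence for cytotoxicity and ARE-luciferase luminescence for Nrf2 function. A549 ARE_Fluc cells in 5% FBS OPTI-MEM were exposed to compound titrations for 18-24 h.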

[5] = qHTS for Inhibitors of Cell Surface uPA Generation: Validation Assay (AID 493164);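 note: RAW 264.7 macrophage cells exposed to compound for 18 h; 0% is about no effect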
How it was run: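 Compounds are titrated over seven points (2.45 nM–38.3 uM final) onto pre-plated RAW 264.7 cells and incubated for 18 h. Retained intracellular ATP, measured with ATP-Lite, indicates blocked lethal factor entry.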

[6] = biological target: Galactokinase (Homo sapiens) (UniProt P51570); test: qHTS Validation Assay for Inhibitors of Human Galactokinase (GALK) (AID 493189); note: 0% is about no effect
How it was run: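 Compounds were pin-transferred into ATP buffer, then GALK-galactose mix was added (final 5 nM enzyme, 100 uM galactose, 35 uM ATP). After 1 h at room temperature, remaining ATP was measured luminescently.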

[7] = Validation screen for small molecules that induce DNA re-replication in SW480 colon adenocarcinoma cells (AID 504364); note: 0% is about no effect
How it was run: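 Hoechst-stained SW480 nuclei, imaged at 405 nm excitation after 48 hr compound exposure, were counted for elevated DNA content as the re-replication signal.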

[8] = biological target: Peptidyl-prolyl cis-trans isomerase NIMA-interacting 1 (Homo sapiens) (UniProt Q13526); test: qHTS Validation Assay to Find Inhibitors of Pin1 (AID 504536; active = well fitted inhibition curve with a large enough effect in the polarisation, with a control signal flat, not every such curve was filed as active; the % refers to the polarisation;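 note: 0% = full Pin1 enzyme wells and -100% = no-enzyme wells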)
Peptidyl-prolyl cis-trans isomerase NIMA-interacting 1 (Homo sapiens), sequence (Q13526 whole entry, looked up): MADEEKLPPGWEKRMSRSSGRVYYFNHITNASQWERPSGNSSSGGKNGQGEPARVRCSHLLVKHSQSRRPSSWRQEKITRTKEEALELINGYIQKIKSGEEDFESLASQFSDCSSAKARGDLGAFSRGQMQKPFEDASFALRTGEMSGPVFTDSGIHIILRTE
How it was run: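 Fluorescence polarization competition: compounds (titration) displace HiFluor-488-labeled Pin1-1b peptide from Pin1 (0.3 uM final) in pH 7.5 HEPES buffer with DTT, 10 min at room temperature; %Activity normalized to no-enzyme wells, curves fitted.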

[9] = biological target: Phosphoglycerate kinase, glycosomal (Trypanosoma brucei brucei) (UniProt P07378); test: qHTS Validation Assay to Find Inhibitors of Phosphoglycerate Kinase (AID 504547); note: potency is the fitted concentration of half-maximal effect
Phosphoglycerate kinase, glycosomal (Trypanosoma brucei brucei), sequence (P07378 whole entry, looked up): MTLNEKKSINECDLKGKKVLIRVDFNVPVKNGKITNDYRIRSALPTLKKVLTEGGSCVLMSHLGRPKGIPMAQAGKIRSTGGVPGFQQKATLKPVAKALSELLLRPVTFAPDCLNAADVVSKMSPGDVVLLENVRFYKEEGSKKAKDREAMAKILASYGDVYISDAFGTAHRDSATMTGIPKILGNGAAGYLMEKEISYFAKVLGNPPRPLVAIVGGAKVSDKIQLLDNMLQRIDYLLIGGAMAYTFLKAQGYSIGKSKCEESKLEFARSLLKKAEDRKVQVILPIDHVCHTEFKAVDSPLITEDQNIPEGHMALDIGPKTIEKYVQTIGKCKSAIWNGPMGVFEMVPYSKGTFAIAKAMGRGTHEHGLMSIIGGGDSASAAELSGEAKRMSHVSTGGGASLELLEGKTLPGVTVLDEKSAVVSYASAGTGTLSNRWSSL
How it was run: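 Compounds are pinned into the substrate/PGK mixture, and GAPDH (100nM final) is added to start the reaction by producing 1,3-BPG. After 60 minutes at room temperature, Kinase-Glo Plus is added and luminescence is measured 10 minutes later.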

[10] = biological target: phosphoglycerate mutase (Leishmania major) (UniProt Q4Q090); test: qHTS Validation Assay to Find Inhibitors of Phosphoglycerate Mutase (AID 504548); note: series mostly up to about 58 µM; % is set by controls: 0 for no effect and ±100 for the full control effect
phosphoglycerate mutase (Leishmania major), sequence (Q4Q090 1-553): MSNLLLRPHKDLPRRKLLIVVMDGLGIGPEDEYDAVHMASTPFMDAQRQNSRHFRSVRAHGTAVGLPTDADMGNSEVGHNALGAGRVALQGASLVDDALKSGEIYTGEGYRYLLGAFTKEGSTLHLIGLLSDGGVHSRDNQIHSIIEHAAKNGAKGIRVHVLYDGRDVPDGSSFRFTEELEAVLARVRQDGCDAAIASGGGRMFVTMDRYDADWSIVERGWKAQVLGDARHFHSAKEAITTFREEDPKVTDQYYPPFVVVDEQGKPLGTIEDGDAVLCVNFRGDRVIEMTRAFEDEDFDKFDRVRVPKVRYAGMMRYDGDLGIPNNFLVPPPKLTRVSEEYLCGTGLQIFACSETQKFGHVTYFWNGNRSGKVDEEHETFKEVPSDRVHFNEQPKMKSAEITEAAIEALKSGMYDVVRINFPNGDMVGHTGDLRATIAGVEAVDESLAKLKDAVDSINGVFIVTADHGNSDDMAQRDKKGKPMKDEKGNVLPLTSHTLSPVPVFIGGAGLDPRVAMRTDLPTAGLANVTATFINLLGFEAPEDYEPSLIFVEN
How it was run: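 Lm PGAM at 1.25 nM final with substrate in 100 mM TEA pH 7.6, 5 mM MgCl2, 0.01% Tween-20; 45 min at room temperature. Kinase-GloPlus added, 10 min, end-point luminescence read.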

[11] = biological target: Ubiquitin carboxyl-terminal hydrolase 1 (Homo sapiens) (UniProt O94782); test: Inhibitors of USP1/UAF1: Pilot qHTS (AID 504865);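 note: rhodamine fluorescence freed from ubiquitin-rhodamine substrate followed over time; top concentration of the series differs between compounds; % is set by controls: 0 for no effect and ±100 for the full control effect; nearly all actives have a fitted effect of over 35% in size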
How it was run: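 Kinetic fluorescence assay: 1nM USP1/UAF1, 15 min compound preincubation, then 150nM Ub-Rho; 480/540 nm.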

[12] = qHTS for Inhibitors of ATXN expression: Validation of Cytotoxic Assay (AID 588349); note: % is set by controls: 0 for no effect and ±100 for the full control effect
How it was run: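 Toxicity of test compounds toward HEK293 cells is scored from cellular ATP content measured by CellTiter Glo. Cells receive titrated doses and incubate 72 hr at 37 degrees C beforehand.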

[13] = biological target: DNA dC->dU-editing enzyme APOBEC-3G (Homo sapiens) (UniProt Q9HC16); test: qHTS for inhibitors of Vif-A3G interactions: Validation (AID 588379); note: 0% is about no effect
DNA dC->dU-editing enzyme APOBEC-3G (Homo sapiens), sequence (Q9HC16 whole entry, looked up): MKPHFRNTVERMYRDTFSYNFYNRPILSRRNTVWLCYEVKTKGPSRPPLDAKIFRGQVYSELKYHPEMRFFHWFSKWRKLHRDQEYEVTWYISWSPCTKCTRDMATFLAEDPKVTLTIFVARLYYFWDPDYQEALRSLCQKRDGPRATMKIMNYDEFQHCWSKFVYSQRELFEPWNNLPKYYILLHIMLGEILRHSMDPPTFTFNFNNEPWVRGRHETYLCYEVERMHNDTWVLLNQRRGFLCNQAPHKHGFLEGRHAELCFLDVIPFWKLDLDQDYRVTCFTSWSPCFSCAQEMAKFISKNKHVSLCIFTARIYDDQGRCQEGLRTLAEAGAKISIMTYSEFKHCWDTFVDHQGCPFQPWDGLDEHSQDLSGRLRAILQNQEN
How it was run: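 Yellow fluorescence (Ex 488, Em 500-530) of Vif-coexpressing HeLa A3G-eYFP cells, scanned by Acumen cytometer, reports blocked A3G degradation. Cells plated at 700/well overnight at 37 deg C before compound addition, then a further overnight compound incubation at 37 deg C.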

[14] = qHTS for Inhibitors of ATXN expression: Validation (AID 588378); note: series mostly up to about 57 µM; % is set by controls: 0 for no effect and ±100 for the full control effect; nearly all actives have a fitted effect of over 75% in size
How it was run: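 Validation of ATXN2 expression inhibitors uses a cell-based luciferase fusion reporter in HEK293 cells, with 24 h compound exposure and paired viability (fluorescence) and reporter (luminescence) end-point reads.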

[15] = qHTS assay for small molecule antagonists of peroxisome proliferator-activated receptor delta signaling (AID 588535); settings: HEK293T PPARd-UAS-bla, beta-lactamase FRET ratio, 18 h; 460 nm channel;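 note: cells co-treated with a PPAR-delta agonist as stimulator during compound exposure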
How it was run: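 Beta-lactamase reporter read-out (405 nm excitation, 460/530 nm emission) after CCF4 loading for 2 hrs at RT. HEK293T PPAR-delta-UAS-bla cells, 2% charcoal/dextran FBS, compounds for 18 hrs at 37 C. Hill fit gave IC50 and efficacy.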

[16] = biological target: Estrogen receptor (Homo sapiens) (UniProt P03372); test: qHTS assay for small molecule agonists of estrogen receptor alpha signaling (AID 588514; calls by dose curve;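 note: 0% = vehicle only and 100% = reference agonist; nearly all actives have a fitted effect of over 70% in size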)
Estrogen receptor (Homo sapiens), sequence (P03372 whole entry, looked up): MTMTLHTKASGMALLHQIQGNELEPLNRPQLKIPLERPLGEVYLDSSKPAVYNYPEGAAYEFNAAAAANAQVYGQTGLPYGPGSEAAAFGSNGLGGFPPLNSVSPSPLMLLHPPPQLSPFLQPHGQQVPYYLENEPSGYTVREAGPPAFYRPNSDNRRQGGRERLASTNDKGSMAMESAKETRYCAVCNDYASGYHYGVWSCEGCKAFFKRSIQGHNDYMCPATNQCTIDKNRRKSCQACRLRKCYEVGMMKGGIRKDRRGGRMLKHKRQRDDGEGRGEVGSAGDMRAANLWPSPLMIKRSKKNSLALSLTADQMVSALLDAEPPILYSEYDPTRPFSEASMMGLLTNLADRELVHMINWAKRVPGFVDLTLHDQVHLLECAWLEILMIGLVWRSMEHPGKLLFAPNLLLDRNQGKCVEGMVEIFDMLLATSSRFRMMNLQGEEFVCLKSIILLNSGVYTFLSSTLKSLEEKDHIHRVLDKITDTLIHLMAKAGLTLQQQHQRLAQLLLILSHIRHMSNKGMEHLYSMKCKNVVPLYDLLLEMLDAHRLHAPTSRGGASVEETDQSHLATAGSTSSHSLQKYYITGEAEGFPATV
How it was run: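 Fluorescence from CCF4 cleavage reports ER-alpha-driven beta-lactamase expression in HEK 293 cells treated 18 hrs at 37 C. Data normalized to 17-beta-estradiol (20 nM) and DMSO, fitted to Hill equation.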

[17] = biological target: Androgen receptor (Homo sapiens) (UniProt P10275); test: qHTS assay for small molecule antagonists of androgen receptor signaling (AID 588516; active = well fitted curve in the direction sought with a large enough effect in the signal ratio, with a control signal flat, not every such curve was filed as active; the % refers to the signal ratio; note: % is set by controls: 0 for no effect and ±100 for the full control effect)
How it was run: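 Antagonist-mode qHTS: inhibition of R1881 (10 nM)-driven beta-lactamase expression in GripTite HEK 293 cells is measured after 16 h; values are Hill-derived IC50s normalized between R1881 and DMSO wells.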

[18] = biological target: Glucocorticoid receptor (Homo sapiens) (UniProt P04150); test: qHTS assay for small molecule agonists of glucocorticoid receptor signaling (AID 588532; active = well fitted curve in the direction sought with a large enough effect in the signal ratio, with a control signal flat; the % refers to the signal ratio;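 note: 100% = dexamethasone at 0.1 µM and 0% = DMSO only wells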); settings: HeLa MMTV-bla, beta-lactamase ratio, agonist, 18 h; stronger effect = higher value; percent of dexamethasone control, DMSO zero
Glucocorticoid receptor (Homo sapiens), sequence (P04150 whole entry, looked up): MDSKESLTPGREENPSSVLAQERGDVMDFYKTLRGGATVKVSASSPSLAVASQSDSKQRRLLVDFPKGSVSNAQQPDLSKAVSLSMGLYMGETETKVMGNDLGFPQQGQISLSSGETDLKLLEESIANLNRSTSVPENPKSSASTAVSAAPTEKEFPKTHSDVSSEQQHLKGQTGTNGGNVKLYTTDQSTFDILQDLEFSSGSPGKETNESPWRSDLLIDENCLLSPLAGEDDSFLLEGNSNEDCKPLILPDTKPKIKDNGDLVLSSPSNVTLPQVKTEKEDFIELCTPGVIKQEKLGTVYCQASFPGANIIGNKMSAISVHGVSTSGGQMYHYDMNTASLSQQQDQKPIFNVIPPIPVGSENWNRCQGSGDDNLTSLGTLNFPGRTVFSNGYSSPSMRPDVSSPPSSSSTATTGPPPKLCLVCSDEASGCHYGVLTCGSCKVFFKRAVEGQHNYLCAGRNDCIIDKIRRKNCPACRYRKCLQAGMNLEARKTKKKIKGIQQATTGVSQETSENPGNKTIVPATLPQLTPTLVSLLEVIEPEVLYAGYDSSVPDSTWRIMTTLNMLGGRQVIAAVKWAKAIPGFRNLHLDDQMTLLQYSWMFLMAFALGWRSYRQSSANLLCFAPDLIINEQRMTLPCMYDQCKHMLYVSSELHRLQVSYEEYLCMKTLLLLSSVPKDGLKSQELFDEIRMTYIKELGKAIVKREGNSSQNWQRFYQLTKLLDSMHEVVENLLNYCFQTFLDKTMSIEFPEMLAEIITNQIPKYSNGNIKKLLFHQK
How it was run: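 Cells were plated and rested 3-5 h at 37 C, compounds were added in titration and incubated 18 h, then CCF4 substrate was loaded for 2 h at RT before reading blue/green fluorescence. EC50 came from Hill-equation fitting.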

[19] = biological target: Bile acid receptor (Homo sapiens) (UniProt Q96RI1); test: qHTS assay for small molecule antagonists of farnesoid X receptor signaling (AID 588526; calls by dose curve; note: % is set by controls: 0 for no effect and ±100 for the full control effect)
How it was run: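 Antagonist mode: titrated compounds tested against chenodeoxycholic acid stimulation (normalized to 50 uM CDCA and DMSO) in GeneBLAzer HEK293T cells for 16 h. Beta-lactamase read by CCF4 fluorescence; IC50 from Hill fits.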

OCCN1CCN(CCCN2c3ccccc3Sc3ccc(C(F)(F)F)cc32)CC1
1.55%: viability change [4]
inactive: Potency [1] | Potency [2] | activation [3] 1.88% | Potency [4] | outcome [5] | Potency [6] | Potency [7] | Potency [8] | Potency [9] | outcome [10]

Clc1ccccc1C(c1ccccc1)(c1ccccc1)n1ccnc1
inactive: Potency [1] | Potency [2] | activation [3] -13.1% | outcome [5] | Potency [6] | Potency [7] | Potency [8] | Potency [9] | outcome [10]

Cc1cc(C(C)(C)C)c(O)c(C)c1CC1=NCCN1
inactive: Potency [1] | Potency [2] | activation [3] 1.19% | Potency [4] | outcome [5] | Potency [6] | Potency [7] | Potency [8] | Potency [9] | outcome [10] | Potency [11] | outcome [12] | outcome [13]
1.24%: viability change [4]

COc1ccccc1OCC(O)CN1CCN(CC(=O)Nc2c(C)cccc2C)CC1 (stereo not drawn)
inactive: Potency [1] | Potency [2] | activation [3] 0.375% | Potency [4] | outcome [5] | Potency [6] | Potency [7] | Potency [8] | Potency [9] | outcome [10] | Potency [11] | outcome [12] | Potency [14]
-3.01%: viability change [4]

C[C@](N)(Cc1ccc(O)c(O)c1)C(=O)O
0.569%: viability change [4]
inactive: Potency [1] | Potency [2] | activation [3] 1.25% | Potency [4] | outcome [5] | Potency [6] | Potency [7] | Potency [8] | Potency [11] | outcome [13]
-4.18%: max response [15]
active: Potency [9] 2130 nM

CC(CCc1ccc(O)cc1)NCCc1ccc(O)c(O)c1 (stereo not drawn)
inactive: Potency [1] | Potency [2] | activation [3] 1.06% | Potency [4] | outcome [5] | Potency [6] | Potency [7] | Potency [8] | Potency [9] | outcome [10] | Potency [11]
2.92%: viability change [4]

CN(C)c1nc(N(C)C)nc(N(C)C)n1
0%: viability change [4]
inactive: Potency [1] | Potency [2] | activation [3] 0.188% | Potency [4] | outcome [5] | Potency [6] | Potency [7] | Potency [8] | Potency [9] | outcome [10] | Potency [11] | outcome [12] | Potency [14]

COc1nc(C)nc(Cl)c1NC1=NCCN1
4.38%: viability change [4]
inactive: Potency [1] | Potency [2] | activation [3] 0.688% | Potency [4] | outcome [5] | Potency [6] | Potency [7] | Potency [8] | Potency [9] | outcome [10] | Potency [11] | outcome [12]

CN(C)CCOC(c1ccccc1)c1ccccc1
2.71%: viability change [4]
inactive: Potency [1] | Potency [2] | activation [3] -3.31% | Potency [4] | outcome [5] | Potency [6] | Potency [7] | Potency [8] | Potency [9] | outcome [10] | outcome [12] | outcome [16] | outcome [17] | activation [18] -3.72%

Nc1ccn([C@H]2CC[C@@H](CO)O2)c(=O)n1
inactive: Potency [1] | Potency [2] | activation [3] 0.938% | Potency [4] | outcome [5] | Potency [6] | Potency [7] | Potency [8] | Potency [9] | outcome [10] | Potency [11] | outcome [12] | outcome [13] | outcome [16]
-1.24%: viability change [4]
-2.4% and 34.8%: max response [15]

CCOC(=O)C(C)(C)Oc1ccc(Cl)cc1
inactive: Potency [1] | Potency [2] | activation [3] -8.94% | Potency [4] | outcome [5] | Potency [6] | Potency [7] | Potency [8] | Potency [9] | outcome [10] | Potency [11] | outcome [12] | Potency [19] | activation [18] -5.3%
-5.48%: viability change [4]
-15.2%: max response [15]

CC(C)Cc1ccc(C(C)C(=O)O)cc1 (stereo not drawn)
43%: max response [15]
inactive: Potency [1] | Potency [2] | activation [3] 0.375% | Potency [4] | outcome [5] | Potency [7] | Potency [8] | Potency [9] | outcome [10] | Potency [11] | outcome [12] | outcome [16] | activation [18] -8.45%
7.62%: viability change [4]

Nc1nnc(-c2cccc(Cl)c2Cl)c(N)n1
inactive: Potency [1] | Potency [2] | activation [3] 0.938% | Potency [4] | outcome [5] | Potency [6] | Potency [7] | Potency [8] | Potency [9] | outcome [10] | Potency [11] | outcome [12] | Potency [14] | outcome [13]
-4.23%: viability change [4]

NC(=O)OCC(COC(N)=O)c1ccccc1
2.5%: viability change [4]
inactive: Potency [1] | Potency [2] | activation [3] 0.5% | Potency [4] | outcome [5] | Potency [6] | Potency [7] | Potency [8] | Potency [9] | outcome [10] | Potency [11] | outcome [12] | outcome [13]

CCc1cccc2c3c([nH]c12)C(CC)(CC(=O)O)OCC3 (stereo not drawn)
inactive: Potency [1] | Potency [2] | Potency [4] | outcome [5] | Potency [6] | Potency [7] | Potency [8] | Potency [9] | outcome [10] | Potency [11] | outcome [12] | Potency [14]
-5.62%: viability change [4]

CN1C(C(=O)Nc2ccccn2)=C(O)c2ccccc2S1(=O)=O
inactive: Potency [1] | Potency [2] | activation [3] 0.812% | outcome [5] | Potency [6] | Potency [7] | Potency [8] | Potency [9] | outcome [10] | Potency [11] | outcome [12] | Potency [14] | outcome [13]

CC[N+](CC)(CC)CCOc1cccc(OCC[N+](CC)(CC)CC)c1OCC[N+](CC)(CC)CC
inactive: Potency [1] | Potency [2] | Potency [4] | outcome [5] | Potency [6] | Potency [7] | Potency [8] | Potency [9] | outcome [10] | outcome [12]
5.55%: viability change [4]
